Source: PubChem BioAssay (NCI)
The panel holds about 83,000 compounds, 20% with a hit somewhere; the sample as a whole holds those more often.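 A percent growth of 40 corresponds to 60% growth inhibition; 0 means no net growth; -100 means all cells died. Active threshold: below 10.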 Unmarked numbers belong to inactive results. Activity calls are given as the source filed them.

These compounds were tested on MALME-3M melanoma (assay: NCI-60 one-dose screen, 48 h (100 = growth as untreated, 0 = no growth, -100 = all killed)). Settings: 10 µM unless noted.
`Cc1ccc(Cn2c(O)c(N=NC(=O)c3ccc(S(N)(=O)=O)cc3)c3ccccc32)cc1` was tested, and the growth was 97.1%.
For `CC[C@]12C=CCN3CC[C@@]4(c5ccc(OC)cc5N(C)[C@H]4[C@@](O)(C(=O)OC)[C@@H]1OC(=O)CCC(=O)O[C@H]1CC[C@H]4[C@@H]5CCC6=CC(=O)CC[C@@H]6[C@H]5CC[C@]14C)[C@@H]32`, the growth was -16.4% [100 µM] (active).
`CCC(Br)(CC)C(=O)c1ccc(OCC(=O)O)c(Cl)c1Cl` showed a growth of 107%.
`Oc1c(CNCCNCc2cc(Cl)cc(Cc3ccccc3)c2O)cc(Cl)cc1Cc1ccccc1` was tested, and the growth was 8.23% (active).
Compound `CCc1ccc(-c2ccc(COc3ccc(CC4SC(=O)NC4=O)cc3)cc2)cc1` (stereo not given) has a growth of 67.3%.
In the case of `Cn1cc(-c2noc(-c3cn(C)c4ncc(F)cc34)n2)c2ccccc21`, the growth is reported as 66%.
Compound `Clc1ccc2nc(-c3ccc(-c4ccc(/C=N/NC5=NCCN5)cc4)s3)cn2c1` has a growth of 94.3%.
Work on `CC(C)CCSc1nc(N)nc2nc[nH]c12` yielded a growth of 250%.

The compounds below were run on MDA-MB-231 breast in the same assay as above. Settings: 10 µM unless noted.
Compound `O=C(COc1cccc(/C=C2\Oc3ccccc3C2=O)c1)c1ccc([N+](=O)[O-])cc1` has a growth of 72.6%.
With `CC[C@]12C=CCN3CC[C@@]4(c5ccc(OC)cc5N(C)[C@H]4[C@@](O)(C(=O)OC)[C@@H]1OC(=O)CCC(=O)N[C@H](Cc1c[nH]c4ccccc14)C(=O)OC)[C@@H]32` the growth was -71% [100 µM] (active).
Compound `C=C(C)[C@@H]1CC[C@]2(C(N)=O)CC[C@]3(C)[C@H](CC[C@@H]4[C@@]5(C)C/C(=C/c6cccnc6)[C@H](O)C(C)(C)[C@@H]5CC[C@]43C)[C@@H]12` has a growth of 28.9% [100 µM].
Work on `CSc1nc2sc3cc(Cl)c(Cl)cc3n2c(=N)c1C#N` yielded a growth of 83.7%.
`COc1ccc(/C=C2\N=C(Nc3ccccc3)N(NC(=O)c3ccccn3)C2=O)cc1` showed a growth of 94.6%.
With `O=C(NCCCNC(=O)OCc1ccc2cccc(O)c2n1)OCc1ccc2cccc(O)c2n1` the growth was 70%.
`COc1cc(C(=O)/C=C/c2c(-c3ccc(F)cc3)nc3sccn23)cc(OC)c1OC` gave a growth of 51%.
For `CCCCCCCCCCCCNC(=S)N/N=C/c1ccccc1O`, the growth was 78.8%.
Compound `CCCc1cc2cc(-n3nc(C)c4c3CC(C)(C)CC4=O)cc(NC3CCSCC3)c2c(=O)[nH]1` has a growth of 55.6%.
Compound `COc1ccc(-c2cc(-c3ccc(OC)c(OC)c3)nc(SCCCCCC(=O)NO)n2)cc1` has a growth of 42.2%.
For `CCC(C)[C@H](NC(=O)NC(=O)NC(=O)CI)C(=O)OC` (stereo not given in full), the growth was 46.8%.
In the case of `CCN(CC)c1ccc(/C=C/c2ccc3cc(C)ccc3[n+]2CC)cc1`, the growth is reported as 21.3%.
Compound `N/C(=N\c1nc2ccccc2[nH]1)NC(=O)Cc1cccc2ccccc12` has a growth of 84.6%.
With `CC1(C)CC[C@]2(C(N)=O)CC[C@]3(C)C(=CC[C@@H]4[C@@]5(C)C/C(=C/c6ccncc6)C(=O)C(C)(C)[C@@H]5CC[C@]43C)[C@@H]2C1` the growth was -75% [100 µM] (active).
Work on `Cc1ccc(C2=C/C(=C/c3ccc(Br)cc3)C(=O)N2CCc2ccc(S(N)(=O)=O)cc2)cc1` yielded a growth of 90.4%.
Work on `Cc1ccc(NCCN2CCCCC2)c2c(=O)c3ccccc3sc12` yielded a growth of 28.3%.
`CC1(C)CC(=O)c2c(ccc(C(=O)C[C@@H](N)CO)c2N)O1` showed a growth of 20.4%.
`CCCCC1COc2cccc3c2N1C=C/C3=C\C(=O)n1ccc2ccccc21` (stereo not given) gave a growth of 85.1%.
Work on `CC(C)CSc1ncnc2nc[nH]c12` yielded a growth of 98.3%.
`CC1(C)CC[C@]2(C(=O)O)CC[C@]3(C)C(=CC[C@@H]4[C@@]5(C)C/C(=C/c6cccnc6)[C@H](O)C(C)(C)[C@@H]5CC[C@]43C)[C@@H]2C1` was tested, and the growth was -24.3% [100 µM] (active).
`COc1ccc(C=C2c3ccccc3-c3ccccc32)cc1` was tested, and the growth was 59.2%.
`C#C[C@]1(O)CC[C@H]2[C@@H]3CC=C4c5nc(Nc6ccc(OC)cc6OC)sc5CC[C@]4(C)[C@H]3CC[C@@]21C` was tested, and the growth was 1.72% (active).
With `CCOC(=O)c1nn(C2CCCCO2)c2ccc(NC(=O)CSc3nc4ccccc4c(=O)[nH]3)cc12` (stereo not given) the growth was 79.9%.
With `O=c1[nH]cnc2c1ccn2C1OC(CO)C(O)C1O` (stereo not given) the growth was 45.3%.
With `CCOC(=O)C(=Cc1ccccc1[N+](=O)[O-])C(=O)OCC` the growth was 9.18% (active).
Work on `Cc1cc(C)c(S(=O)(=O)/N=c2/n(-c3ccccc3)nc3n2CCN3C2=NCCN2)c(C)c1` yielded a growth of 67.7%.
`COC(=O)c1cc2c(=O)[nH]cc3c2c(n1)CCC3` gave a growth of 106%.
In the case of `Cn1cc(-c2noc(C(=O)c3cn(C)c4ncccc34)n2)c2ccccc21`, the growth is reported as 70.3%.
`O=c1cc(-c2ccccc2)oc2cc(OCc3cn(Cc4ccc(F)cc4)nn3)cc(O)c12` gave a growth of 12% [100 µM].
`Cc1ccc(Cn2c(O)c(N=NC(=O)c3ccc(S(N)(=O)=O)cc3)c3ccccc32)cc1` gave a growth of 97.2%.
`CC[C@]12C=CCN3CC[C@@]4(c5ccc(OC)cc5N(C)[C@H]4[C@@](O)(C(=O)OC)[C@@H]1OC(=O)CCC(=O)O[C@H]1CC[C@H]4[C@@H]5CCC6=CC(=O)CC[C@@H]6[C@H]5CC[C@]14C)[C@@H]32` was tested, and the growth was -39.4% [100 µM] (active).
In the case of `CCC(Br)(CC)C(=O)c1ccc(OCC(=O)O)c(Cl)c1Cl`, the growth is reported as 107%.
Compound `Oc1c(CNCCNCc2cc(Cl)cc(Cc3ccccc3)c2O)cc(Cl)cc1Cc1ccccc1` has a growth of 36.2%.
For `CCc1ccc(-c2ccc(COc3ccc(CC4SC(=O)NC4=O)cc3)cc2)cc1` (stereo not given), the growth was 77.3%.
For `Cn1cc(-c2noc(-c3cn(C)c4ncc(F)cc34)n2)c2ccccc21`, the growth was 55.1%.
`Clc1ccc2nc(-c3ccc(-c4ccc(/C=N/NC5=NCCN5)cc4)s3)cn2c1` was tested, and the growth was 96.3%.
Compound `CC(C)CCSc1nc(N)nc2nc[nH]c12` has a growth of 106%.
